# Test results reported in PubChem BioAssay (NCATS).
# Records with an inconclusive call do not appear. Activity calls are given as the source filed them. Unless noted, the call rests on the fitted dose curve; in most records, active means well fitted curve in the direction sought with a large enough effect; inconclusive means small, poorly fitted or top-dose-only effect, or another doubt; inactive means no such curve, though single readings can be large; an effect the other way counts as inactive or inconclusive.
# How the values were obtained:
# [1] = target: Catechol O-methyltransferase (Homo sapiens) (UniProt P21964); experiment: Confirmatory Screen for Target Class Profiling of Small Molecule Inhibitors of Methyltransferases (AID 1745852; calls by dose curve; further: potency means the concentration at half of the fitted maximal effect; on activity change, negative = inhibition: on the % scale 0 is the no-effect control and ±100 the full control effect); details: MTase-Glo luminescence, SAH detection, recombinant enzyme; measured here: COMT max response; stronger effect = lower value
# Sequence of Catechol O-methyltransferase (Homo sapiens) (P21964 whole entry, looked up): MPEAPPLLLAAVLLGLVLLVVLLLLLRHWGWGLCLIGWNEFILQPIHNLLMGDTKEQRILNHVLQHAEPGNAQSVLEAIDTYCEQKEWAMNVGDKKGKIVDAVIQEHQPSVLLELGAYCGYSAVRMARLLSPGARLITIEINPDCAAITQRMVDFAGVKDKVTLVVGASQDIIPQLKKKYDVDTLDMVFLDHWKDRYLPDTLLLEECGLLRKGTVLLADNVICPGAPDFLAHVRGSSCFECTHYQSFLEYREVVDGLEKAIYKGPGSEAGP
# [2] = target: Guanidinoacetate N-methyltransferase (Homo sapiens) (UniProt Q14353); experiment: as above; details: MTase-Glo luminescence, SAH detection, recombinant enzyme; activity change, negative = inhibition: at 57.3 µM (top of the series) unless noted; series mostly up to 57.3 µM
# [3] = target: Nicotinamide N-methyltransferase (Homo sapiens) (UniProt P40261); experiment: as above; details: MTase-Glo luminescence, SAH detection, recombinant enzyme; measured here: NNMT max response; stronger effect = lower value
# Sequence of Nicotinamide N-methyltransferase (Homo sapiens) (P40261 whole entry, looked up): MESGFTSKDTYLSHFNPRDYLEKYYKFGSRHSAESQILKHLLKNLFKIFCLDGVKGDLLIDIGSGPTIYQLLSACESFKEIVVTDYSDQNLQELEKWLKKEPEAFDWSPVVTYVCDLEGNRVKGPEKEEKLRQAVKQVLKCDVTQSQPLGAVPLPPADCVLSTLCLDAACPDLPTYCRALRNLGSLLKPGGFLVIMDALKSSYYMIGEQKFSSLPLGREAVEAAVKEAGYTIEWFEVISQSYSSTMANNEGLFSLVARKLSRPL
# [4] = target: Phenylethanolamine N-methyltransferase (Homo sapiens) (UniProt P11086); experiment: as above; details: MTase-Glo luminescence, SAH detection, recombinant enzyme; measured here: PNMT max response; stronger effect = lower value
# Sequence of Phenylethanolamine N-methyltransferase (Homo sapiens) (P11086 whole entry, looked up): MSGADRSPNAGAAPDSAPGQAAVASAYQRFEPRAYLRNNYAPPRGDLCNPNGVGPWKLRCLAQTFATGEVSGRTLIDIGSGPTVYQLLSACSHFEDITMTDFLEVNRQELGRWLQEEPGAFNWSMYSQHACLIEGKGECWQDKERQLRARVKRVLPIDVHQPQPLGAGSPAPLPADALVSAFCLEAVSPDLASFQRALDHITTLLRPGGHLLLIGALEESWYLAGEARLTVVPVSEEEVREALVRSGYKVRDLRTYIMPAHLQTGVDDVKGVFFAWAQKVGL
# [5] = NCATS anti-infectives library activity on HEK293 viability as a counter-qHTS vs the C. elegans viability qHTS (AID 1745854); details: HEK293 viability counter-screen; series mostly up to 41.8 µM;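 further: HEK293 cells exposed to compounds for 24 hr before the viability read; on the % scale 0 is the no-effect control and ±100 the full control effect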
# Procedure, shortened: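 Compound titrations (final up to 41.7 uM) were incubated with HEK293 cells for 24 hr at 37C under 5% CO2. Viable cells were quantified with CellTiter-Glo after 10 min at ambient temperature.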
# [6] = qHTS drug screen for cell cycle checkpoint inhibitors in PARPi-resistant BRCA-mutant ovarian cancer cell lines. (AID 1963452; calls by dose curve); details: PEO1/OlaR viability, CellTiter-Glo luminescence, 96 h, stronger effect = lower value
# Procedure, shortened: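 PEO1, PEO4 and PEO1/OlaR ovarian cancer cells, 600 per well, exposed 96 h at 37C to a dilution series. Viability read by CellTiter-Glo luminescence, normalized to DMSO and empty wells; activity summarized as Z-AUC.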
# [7] = AP1 Signaling Pathway (AID 357; active means well fitted curve in either direction with a large enough effect, not every such curve was filed as active;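 further: ME-180 reporter cells stimulated with EGF at its EC50 level; on the % scale 0 is the no-effect control and ±100 the full control effect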); details: ME-180 AP-1-bla reporter, EGF-induced, beta-lactamase ratio, 5 h; at 7.69 µM (top of the series) unless noted
# Procedure, shortened: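 A ratiometric CCF4 readout (405 nm excitation; 460 and 530 nm emission) quantified AP-1-driven beta-lactamase in ME-180 cells after 5 h with compound and EC50 EGF; AC50 values were derived for activators and inhibitors.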
# [8] = target: Cytochrome P450 1A2 (Homo sapiens) (UniProt P05177); experiment: p450-cyp1a2 (AID 410; calls by dose curve;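 further: -100% = full effect of reference inhibitor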); details: recombinant CYP1A2, luciferin-ME demethylation, luminescence; series mostly up to 57 µM
# Procedure, shortened: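 Read-out is luminescence from luciferin produced by CYP1A2 demethylation of Luciferin-ME (100uM, at Km). Detection reagent stopped the 60 min NADPH-dependent reaction; signals were normalized to 57 uM furafylline.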
# [9] = NFAT Signaling Pathway (AID 444; active means well fitted curve in either direction with a large enough effect, not every such curve was filed as active;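 further: carbachol stimulus at about its EC50 of 1 µM final; on the % scale 0 is the no-effect control and ±100 the full control effect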); details: Jurkat NFAT-bla M1, carbachol, beta-lactamase ratio, 5 h; at 7.69 µM (top of the series) unless noted
# Procedure, shortened: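 Jurkat cells with NFAT-driven β-lactamase reporter and co-expressed M1 receptor, stimulated with carbachol (final 1 uM, ~EC50), compound titration, 5 h at 37 °C. CCF4 loaded 1 h at RT; 460/530 nm ratio gave %activity and AC50.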
# [10] = target: Glucocorticoid receptor (Homo sapiens) (UniProt P04150); experiment: GR-GFP Redistribution (AID 450;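 active means compounds whose dose series gives a full or clear partial fitted curve of increased nuclear translocation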; further: potency means the concentration at half of the fitted maximal effect); details: U2OS GR-GFP nuclear translocation, laser cytometry, 2 h
# Sequence of Glucocorticoid receptor (Homo sapiens) (P04150 whole entry, looked up, the tested form may be a part): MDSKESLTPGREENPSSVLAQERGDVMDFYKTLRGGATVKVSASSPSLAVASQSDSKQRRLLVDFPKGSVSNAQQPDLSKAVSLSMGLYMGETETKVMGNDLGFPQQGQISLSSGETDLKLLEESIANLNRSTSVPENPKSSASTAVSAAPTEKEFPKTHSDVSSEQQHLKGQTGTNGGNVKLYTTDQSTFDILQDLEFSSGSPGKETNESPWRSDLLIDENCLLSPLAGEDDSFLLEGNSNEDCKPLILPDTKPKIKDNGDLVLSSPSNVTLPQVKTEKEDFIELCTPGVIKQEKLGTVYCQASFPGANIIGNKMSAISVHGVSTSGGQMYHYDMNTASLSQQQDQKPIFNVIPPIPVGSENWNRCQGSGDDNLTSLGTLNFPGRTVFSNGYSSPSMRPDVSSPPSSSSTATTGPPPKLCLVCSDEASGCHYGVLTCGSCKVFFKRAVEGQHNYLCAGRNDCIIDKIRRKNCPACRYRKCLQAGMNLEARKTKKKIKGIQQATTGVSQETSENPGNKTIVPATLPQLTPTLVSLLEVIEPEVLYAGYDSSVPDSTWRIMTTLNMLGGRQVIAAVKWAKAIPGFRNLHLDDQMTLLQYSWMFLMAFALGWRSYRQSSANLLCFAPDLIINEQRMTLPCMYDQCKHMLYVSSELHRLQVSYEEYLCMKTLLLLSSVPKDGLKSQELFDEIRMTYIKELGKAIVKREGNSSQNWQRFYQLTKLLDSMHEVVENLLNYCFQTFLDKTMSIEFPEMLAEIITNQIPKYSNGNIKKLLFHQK
# [11] = target: Glucocorticoid receptor (Homo sapiens) (UniProt P04150); experiment: GR-EFC Redistribution (AID 451; calls by dose curve; further: potency means the concentration at half of the fitted maximal effect); details: CHO-K1 GR-EFC translocation, beta-gal luminescence, 2 h
# Procedure, shortened: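 CHO-K1 cells expressing nuclear EA and GR-ED fragments of b-gal; compounds titrated up to 46 uM final, 2 h at 37 C. GR nuclear translocation read as complemented b-gal luminescence after 1 h RT detection.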
# [12] = target: 3',5'-cyclic-AMP phosphodiesterase 4B (Homo sapiens) (UniProt Q07343); experiment: qHTS Assay for Inhibitors of PDE-IV (AID 607; active means well fitted activation curve with a large enough effect in the main read-out, with a control signal flat, not every such curve was filed as active; further: % of control where 0% means no effect); details: HEK293 ACTOne CNG channel cells, membrane potential fluorescence; series mostly up to 22.9 µM
# Sequence of 3',5'-cyclic-AMP phosphodiesterase 4B (Homo sapiens) (Q07343 whole entry, looked up): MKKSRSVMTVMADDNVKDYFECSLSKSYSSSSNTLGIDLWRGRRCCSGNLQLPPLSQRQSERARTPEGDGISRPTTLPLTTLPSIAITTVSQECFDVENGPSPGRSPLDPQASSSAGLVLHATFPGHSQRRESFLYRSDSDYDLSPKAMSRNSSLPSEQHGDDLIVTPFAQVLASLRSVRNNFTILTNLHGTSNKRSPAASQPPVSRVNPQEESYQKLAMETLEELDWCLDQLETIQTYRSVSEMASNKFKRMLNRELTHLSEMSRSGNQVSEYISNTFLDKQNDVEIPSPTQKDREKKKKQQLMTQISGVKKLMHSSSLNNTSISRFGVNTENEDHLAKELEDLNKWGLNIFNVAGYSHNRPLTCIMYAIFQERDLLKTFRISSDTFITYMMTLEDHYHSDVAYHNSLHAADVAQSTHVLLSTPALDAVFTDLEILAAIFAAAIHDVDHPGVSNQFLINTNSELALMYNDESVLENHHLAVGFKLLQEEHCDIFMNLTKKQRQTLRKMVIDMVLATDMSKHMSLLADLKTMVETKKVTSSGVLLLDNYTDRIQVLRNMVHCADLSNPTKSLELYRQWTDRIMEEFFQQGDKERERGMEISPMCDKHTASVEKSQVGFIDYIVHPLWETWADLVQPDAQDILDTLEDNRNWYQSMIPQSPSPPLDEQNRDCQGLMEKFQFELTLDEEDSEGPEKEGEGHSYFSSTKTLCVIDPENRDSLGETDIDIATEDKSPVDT
# Procedure, shortened: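 Cell-based read-out of cAMP via a modified cyclic nucleotide-gated channel and membrane potential dye (535/590 nm) in HEK293 cells expressing PDE4 endogenously. Compounds tested up to 22.9 uM final; 100 uM RO 20-1724 reference.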
# [13] = target: Guanine nucleotide-binding protein G(i) subunit alpha-1 (Homo sapiens) (UniProt P63096); experiment: qHTS Assay for Inhibitors of RGS12 GoLoco Motif Activity (Green Fluorophore) (AID 879); details: Galphai1/FITC-RGS12 GoLoco peptide, fluorescence polarization; series mostly up to 57.1 µM;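 further: 0% = labeled peptide with Gαi1 and full inhibition = labeled peptide alone without protein; negative values mean loss of peptide binding seen as reduced polarization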
# Procedure, shortened: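 A drop in FITC polarization marked displacement of the FITC-tagged RGS12 GoLoco peptide (10 nM) from Gαi1 (50 nM). Compounds were incubated 10 min at room temperature in Tris pH 7.5 buffer containing 150 mM NaCl, 0.1 mM GDP and 0.05% NP40; unlabeled peptide titration served as control.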
# [14] = target: Cytochrome P450 3A4 (Homo sapiens) (UniProt P08684); experiment: qHTS Assay for Activators of Cytochrome P450 3A4 (AID 885); details: recombinant CYP3A4, Luciferin-PPXE luminescence, 60 min; series mostly up to 57.1 µM; further: nearly all actives have a fitted effect of over 65% in size
# Sequence of Cytochrome P450 3A4 (Homo sapiens) (P08684 whole entry, looked up): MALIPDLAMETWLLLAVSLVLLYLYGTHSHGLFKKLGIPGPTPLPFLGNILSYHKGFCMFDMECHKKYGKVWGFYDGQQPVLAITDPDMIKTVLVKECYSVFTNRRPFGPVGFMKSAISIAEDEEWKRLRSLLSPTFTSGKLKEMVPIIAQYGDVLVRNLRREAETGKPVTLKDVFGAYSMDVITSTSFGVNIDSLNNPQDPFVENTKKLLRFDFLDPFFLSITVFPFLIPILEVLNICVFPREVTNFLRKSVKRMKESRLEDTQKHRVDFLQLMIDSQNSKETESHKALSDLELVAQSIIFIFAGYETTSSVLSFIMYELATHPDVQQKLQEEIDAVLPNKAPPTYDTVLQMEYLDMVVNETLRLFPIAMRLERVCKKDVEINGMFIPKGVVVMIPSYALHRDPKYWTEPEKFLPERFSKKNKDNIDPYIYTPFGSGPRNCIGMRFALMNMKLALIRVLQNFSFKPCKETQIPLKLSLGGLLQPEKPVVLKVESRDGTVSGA
# Procedure, shortened: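 Luminescent readout of luciferin formed from 25 uM Luciferin-PPXE (KM level) by 20 nM CYP3A4 in 200 mM KPO4, with 60 min NADPH-driven reaction at room temperature after 10 min compound exposure. Ketoconazole (57 uM) defined 100% inhibition.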
# [15] = qHTS Assay for Identification of Small Molecule Antagonists for NFkB Signaling Pathway (AID 895; active means well fitted inhibition curve with a large enough effect in the signal ratio, with a control signal flat, not every such curve was filed as active; the % refers to the signal ratio; further: potency means the concentration at half of the fitted maximal effect); details: NFkB beta-lactamase reporter cells, FRET ratio 460/530; stimulated with 10 pM TNF alpha
# Procedure, shortened: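 ME-180 NFkB-bla cells (beta-lactamase under NFkB response element), plated overnight, treated with compound then 10 pM TNF alpha (about EC50) for 5 hrs at 37 C. LiveBLAzer FRET read at 460/530 nm emission, 405 nm excitation.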
# [16] = target: Muscarinic acetylcholine receptor M1 (Rattus norvegicus) (UniProt P08482); experiment: qHTS Assay for Antagonists of Acetylcholine Muscarinic M1 Receptor: Kinetic Measurement of Intracellular Calcium Response (AID 943); details: M1-expressing cells, kinetic intracellular calcium fluorescence; series mostly up to 35.3 µM;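 further: Fluo-4 calcium signal as peak divided by basal fluorescence over 4 min; nearly all actives have a fitted effect of over 75% in size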
# Sequence of Muscarinic acetylcholine receptor M1 (Rattus norvegicus) (P08482 whole entry, looked up): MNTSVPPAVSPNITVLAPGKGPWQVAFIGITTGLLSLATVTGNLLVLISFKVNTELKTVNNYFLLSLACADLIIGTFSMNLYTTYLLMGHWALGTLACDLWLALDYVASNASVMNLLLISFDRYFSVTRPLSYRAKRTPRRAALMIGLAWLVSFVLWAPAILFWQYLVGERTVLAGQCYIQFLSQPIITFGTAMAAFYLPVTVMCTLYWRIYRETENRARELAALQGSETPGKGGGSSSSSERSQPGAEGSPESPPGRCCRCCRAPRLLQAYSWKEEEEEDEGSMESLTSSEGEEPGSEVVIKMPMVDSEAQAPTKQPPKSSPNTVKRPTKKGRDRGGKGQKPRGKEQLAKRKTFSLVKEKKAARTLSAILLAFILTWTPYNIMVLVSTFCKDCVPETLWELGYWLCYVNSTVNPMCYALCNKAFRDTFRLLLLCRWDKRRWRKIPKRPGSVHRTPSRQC
# Procedure, shortened: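 Quantitative HTS in CHO-M1 (rat receptor) cells: 10 min compound exposure ahead of 100 nM carbachol, Fluo-4 fluorescence followed 4 min, value expressed as peak-to-basal ratio.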
# [17] = target: Pyruvate kinase (Leishmania mexicana) (UniProt Q27686); experiment: qHTS Validation Assay for Inhibitors of Leishmania Mexicana Pyruvate Kinase (AID 945);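 further: 0% = DMSO only neutral control wells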; details: purified L. mexicana pyruvate kinase, enzyme activity, E451W mutant enzyme; series mostly up to 57.5 µM
# Sequence of Pyruvate kinase (Leishmania mexicana) (Q27686 2-499 E452W): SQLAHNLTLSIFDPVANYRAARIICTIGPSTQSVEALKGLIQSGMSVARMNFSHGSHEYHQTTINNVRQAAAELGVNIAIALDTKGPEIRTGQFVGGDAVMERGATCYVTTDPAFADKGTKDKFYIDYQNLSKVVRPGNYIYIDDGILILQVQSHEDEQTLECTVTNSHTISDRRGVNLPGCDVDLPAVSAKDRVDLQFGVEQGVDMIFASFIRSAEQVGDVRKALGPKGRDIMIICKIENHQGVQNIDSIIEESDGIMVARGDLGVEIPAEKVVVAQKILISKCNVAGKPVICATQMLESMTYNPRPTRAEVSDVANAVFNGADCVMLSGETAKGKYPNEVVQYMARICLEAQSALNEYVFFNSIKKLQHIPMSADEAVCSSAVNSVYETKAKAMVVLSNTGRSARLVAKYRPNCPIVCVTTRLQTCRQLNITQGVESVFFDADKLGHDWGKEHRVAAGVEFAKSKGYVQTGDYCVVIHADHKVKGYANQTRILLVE
# Procedure, shortened: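 Substrate mix (0.5 mM PEP, 0.1 mM ADP, 7 mM MgCl2, 50 mM KCl, pH 7.2 imidazole) received compound by pin tool, then 0.2 nM LmPYK E451W. After 1 h at room temperature, PKLight was added and luminescence measured.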
# [18] = target: Pyruvate kinase PKM (Homo sapiens) (UniProt P14618); experiment: qHTS Assay for Activators of Human Muscle Pyruvate Kinase (AID 954; active means well fitted curve in the direction sought with a large enough effect, not every such curve was filed as active;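 further: 0% = uninhibited enzyme and -100% = no enzyme or full thiadiazolimine inhibition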); details: purified human muscle pyruvate kinase, luciferase-coupled luminescence, 1 h; series mostly up to 57.5 µM
# Sequence of Pyruvate kinase PKM (Homo sapiens) (P14618 whole entry, looked up): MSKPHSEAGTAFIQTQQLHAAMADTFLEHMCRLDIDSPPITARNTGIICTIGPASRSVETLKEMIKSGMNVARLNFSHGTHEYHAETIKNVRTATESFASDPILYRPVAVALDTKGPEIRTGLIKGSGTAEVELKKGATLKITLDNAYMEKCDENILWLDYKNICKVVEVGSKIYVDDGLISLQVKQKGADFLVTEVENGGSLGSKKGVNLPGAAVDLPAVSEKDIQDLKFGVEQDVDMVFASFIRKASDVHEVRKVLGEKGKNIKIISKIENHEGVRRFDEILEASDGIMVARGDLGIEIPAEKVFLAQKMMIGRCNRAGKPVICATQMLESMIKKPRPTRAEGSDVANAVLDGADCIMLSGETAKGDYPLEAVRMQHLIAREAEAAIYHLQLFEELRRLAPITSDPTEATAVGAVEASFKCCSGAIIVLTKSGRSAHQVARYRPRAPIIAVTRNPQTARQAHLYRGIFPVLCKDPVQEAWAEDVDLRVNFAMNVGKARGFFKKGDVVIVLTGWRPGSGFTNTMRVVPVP
# Procedure, shortened: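 ATP production by PKM2 detected via luciferase luminescence after 1 h room-temperature reaction (0.1 nM enzyme, PEP at Km 0.5 mM, ADP 0.1 mM, pH 7.2 imidazole buffer). Inhibition scaled to no-enzyme control; activation referenced to 0.3 nM enzyme wells.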
# [19] = target: Alpha-galactosidase A (Homo sapiens) (UniProt P06280); experiment: Counterscreen for Glucocerebrosidase Inhibitors: qHTS Assay for Human alpha-Galactosidase at pH 4.5 (AID 992); details: purified enzyme, fluorogenic substrate; series mostly up to 76.9 µM; further: 0% is about no effect
# Sequence of Alpha-galactosidase A (Homo sapiens) (P06280 whole entry, looked up): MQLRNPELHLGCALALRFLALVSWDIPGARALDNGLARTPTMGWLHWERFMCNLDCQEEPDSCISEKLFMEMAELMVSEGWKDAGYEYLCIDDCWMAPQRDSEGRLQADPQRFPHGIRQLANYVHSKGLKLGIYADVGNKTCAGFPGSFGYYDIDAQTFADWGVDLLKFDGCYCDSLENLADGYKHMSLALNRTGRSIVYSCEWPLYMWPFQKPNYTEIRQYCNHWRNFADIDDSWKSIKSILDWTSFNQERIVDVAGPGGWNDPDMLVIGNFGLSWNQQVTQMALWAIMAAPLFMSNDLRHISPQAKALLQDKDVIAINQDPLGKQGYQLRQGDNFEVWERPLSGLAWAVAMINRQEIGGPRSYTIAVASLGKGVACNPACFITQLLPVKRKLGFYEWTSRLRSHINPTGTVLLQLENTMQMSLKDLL
# Procedure, shortened: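 Fluorogenic 1536-well qHTS at pH 4.5 (citrate, Tween-20): 2 nM enzyme, 80 uM 4-MU-alpha-galactoside, 20 min room temperature, NaOH/glycine stop. Titration 0.7 nM to 77 uM, data normalized to no-enzyme and full-activity controls, Hill-fitted AC50.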
# [20] = target: alpha-glucosidase (Oryza sativa, rice) (UniProt Q653V4); experiment: Counterscreen for Glucocerebrosidase Inhibitors: qHTS Assay for Rice alpha-Glucosidase at pH 5.0 (AID 997); details: rice alpha-glucosidase enzyme activity; series mostly up to 76.9 µM;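 further: 0% = full activity with enzyme and -100% = basal without enzyme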
# Procedure, shortened: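 Endpoint fluorogenic assay at pH 5.0: compounds (0.7 nM to 77 uM) titrated against 4 nM rice enzyme and 400 uM 4-MU-alpha-glucoside for 20 min at room temperature; NaOH/glycine stop, read ex 365/em 440 nm, Hill-fitted AC50.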
smiles,measurement,setting,value
NC(=O)c1cccc2[nH]c(-c3ccc([C@@H]4CCCN4)cc3F)nc12,activity,[1],-9.14%
same,"activity change, negative = inhibition",[2],-8.18%
same,activity,[3],-23.8%
same,activity,[4],-6.69%
same,Potency,[5],inactive
same,Z-AUC,[6],-0.692 (inactive)
same,Z-AUC,[6]; measured here: PEO1 parental Z-AUC,-1.03
same,Z-AUC,[6]; measured here: PEO4 Z-AUC,-0.377
Nc1ccccc1NC(=O)c1cnccn1,Potency,[5],inactive
CCN(CC)CCCNC(=O)CCc1nnc2n(Cc3ccccc3)c(=O)c3ccccc3n12,activity,[1],1.43%
same,"activity change, negative = inhibition",[2],0%
same,activity,[3],-2.92%
same,activity,[4],0.626%
CC(C)c1cnn2c(NCc3ccccc3-n3cccn3)nc(OC3CCCNC3)nc12 (configuration not stated),Potency,[5],inactive
CC(C)=CCC/C(C)=C/CC/C(C)=C/C=C/C(C)=C/C(=O)O,Potency,[5],inactive
COc1ccc(C(=O)N(Cc2ccco2)S(=O)(=O)c2ccc3c(c2)n(C)c(=O)n3C)cc1,activity,[1],-5.23%
same,"activity change, negative = inhibition",[2],-1.3%
same,activity,[3],-20%
same,activity,[4],-5.7%
O=C(O)CCc1ccc(O)cc1,Potency,[5],inactive
C/C(=N\NC(=O)C(NC(=O)c1ccccc1)c1n[nH]c(=O)c2ccccc12)c1cccc(Br)c1 (configuration not stated),Potency,[5],inactive
CCCCc1ccc(O)cc1O,Potency,[5],inactive
COc1ccc(-c2sc(NC(=O)C(C)(C)C)nc2C)cc1S(=O)(=O)Nc1ccc(O)cc1,Potency,[5],inactive
COC(=O)[C@H](CCSC)NC(=O)c1ccc(NC[C@@H](N)CS)cc1-c1ccccc1,Potency,[5],inactive
COc1cccc([S+](=O)([O-])N2CCC3(C2)N=C(c2cccnc2)C(=O)N3)c1 (configuration not stated),activity,[1],-6.05%
same,"activity change, negative = inhibition",[2],-6.21%
same,activity,[3],-8.17%
same,activity,[4],-16.9%
COc1cc(O)c2c(=O)cc(-c3ccc(O)cc3)oc2c1,Potency,[5],inactive
Cc1nc2ccccc2c(-c2ccc3c(c2)CCCO3)c1C(OC(C)(C)C)C(=O)O (configuration not stated),Potency,[5],inactive
N#Cc1ccccc1-c1cc2c(ccn2Cc2ccncc2)c(N2CCOCC2)n1,activity,[1],-6.69%
same,"activity change, negative = inhibition",[2],-0.304% [at 85.7 µM]
same,activity,[3],-6.24%
same,activity,[4],-4.65%
Cc1cnccc1NCCn1ccnc1-c1cc2n(n1)CCCNC2,activity,[1],-0.636%
same,"activity change, negative = inhibition",[2],2.5%
same,activity,[3],0.35%
same,activity,[4],0.494%
C[C@H]1CC[C@@]2(O)C(C)(C)[C@@H]3CC[C@@]2(C)[C@H]1C3,Potency,[5],inactive
O=c1cc(O)cc(/C=C\c2ccc(O)c(O)c2)o1,"activity change, negative = inhibition",[7],-18.8% [at 38 µM] (inactive)
same,Potency,[8],inactive
same,"activity change, negative = inhibition",[9],-13.6% [at 38 µM] (inactive)
same,Potency,[10],> 46 µM (inactive)
same,Potency,[11],> 46 µM (inactive)
same,Potency,[12],inactive
same,Potency,[13],inactive
same,outcome,[14],inactive
same,Potency,[15],1.26 µM (active)
same,Potency,[16],inactive
same,outcome,[17],inactive
same,outcome,[18],inactive
same,outcome,[19],inactive
same,outcome,[20],inactive
same,activity,[1],135%
same,Potency,[2],24.3 µM (active)
same,activity,[3],-15.8%
same,activity,[4],-1.5%
